# In ChEMBL document CHEMBL4513216, “Probing the Open Global Health Chemical Diversity Library for Multistage-Active Starting Points for Next-Generation Antimalarials” (ACS Infect Dis, 2020):
# The campaign covered roughly 69,000 compounds. About 8,600 (12%) showed an effect of 50% or more. This is one part of a sample in which strong results are shown more often than they occur.
# Test system: Plasmodium berghei
# Test: Screen against P. berghei liver stage (PbLuc), transformed with Luciferase, at 10uM
# Type: functional, HepG2
# Conditions: tested at 10 uM
row,Compound,INHIBITION
1,Cn1ccnc1CCC1CCCCN1Cc1cnc(N2CCCC2)nc1 (stereo unspecified),-25%
2,Cc1ncc(C(=O)NCCNc2ncccc2C#N)s1,-0.113%
3,Cc1ncc2c(n1)CN(Cc1nc(C)c(C)o1)CC2,38%
4,CN1CCN(C(=O)Cn2ccc3c(Cl)cccc32)CC1,-13.6%
5,CC1CCCN1Cc1ccccc1-c1nc(C(C)(C)C)cc(=O)[nH]1 (stereo unspecified),9%
6,Cc1ncsc1-c1cc(C(=O)NCCO)ccn1,42.6%
7,Cc1cc(C(=O)N[C@H]2CN(CCC(N)=O)C[C@@H]2C2CC2)sc1C,50.5%
8,CCN(Cc1ccncc1)CC1(C)Cc2c(N)nc(N)nc2O1 (stereo unspecified),14.27%
9,Cc1cc(C)n(CC(=O)NC(Cc2ccsc2)c2ccccn2)c(=O)n1 (stereo unspecified),54%
10,CN(Cc1ccc(F)cc1)C(=O)CN1CCCC(Cn2cncn2)C1 (stereo unspecified),11.6%
11,CCn1cc(CN(C)C(=O)c2cccc(CCC(C)(C)O)c2)cn1,7.11%
12,Cc1cccc(CC(=O)N2CCCCC2CN)c1 (stereo unspecified),8.13%
13,O=C(NCCn1nc2ccccn2c1=O)c1scnc1Cl,17.02%
14,Cc1ccccc1-c1noc(CNc2ccc(F)cc2OCCO)n1,52.6%
15,O=S(=O)(c1cccnc1)N1CCN(CC(O)c2cccs2)CC1 (stereo unspecified),-7.28%
16,OC(CN1CCN(Cc2nnc(C3CC3)o2)CC1)c1ccccc1 (stereo unspecified),-7.06%
17,CNC(=O)NC(=O)C(NCc1ccccc1)c1ccccc1 (stereo unspecified),24.8%
18,CCn1nc2c(cc1=O)CN(c1ncnc3sccc13)CC2,79.9%
19,Cc1cc(CN(C)C(=O)NC2CCN(c3ncccn3)CC2)no1,27.1%
20,O=C(COc1ccc(Cl)cc1)N1CCN(c2cnccn2)CC1,-126%
21,COc1ccc(Cn2c(=O)n(C)c(=O)c3sccc32)cc1,75.7%
22,CN1CCN2C[C@@H](CO)[C@H](c3ccccc3)[C@H]2C1,17.7%
23,CCn1ncc(CNc2[nH]cnc3nncc2-3)c1C,25.3%

row,Compound,INHIBITION
1,Cc1cccc(CN2CCOCC3(CCN(C4CCOCC4)C3)C2)c1 (stereo unspecified),-35.9%
2,O=C1NC2(Cc3ccccc31)CN(CC1CCCC1)C2,45.8%
3,CCC(CC)NCC(C)Oc1cccnc1 (stereo unspecified),54.6%
4,O=C(NCCO)Nc1cccc(Cl)c1SC(F)F,13%
5,CCCC(C#N)NC(=O)c1sccc1CC (stereo unspecified),46.6%
6,Cn1cc(CCNC(=O)N2CCCC(c3nncn3C)C2)cn1 (stereo unspecified),-18%
7,CO[C@H]1CCN(S(=O)(=O)N(C)C)[C@@H]2CN(Cc3cccnc3)C[C@H]12,-18.5%
8,CC(=O)c1c(C)nn(S(=O)(=O)c2ccccc2)c1C,49.3%
9,CS(=O)(=O)N1CCN(C(=O)c2cncs2)CC(C(N)=O)C1 (stereo unspecified),-0.8525%
10,CN1N=C(C(=O)NCCc2csc(-c3ccccc3)n2)CCC1=O,4.95%
11,CC(C)C(=O)N1CCC12CCCN(C(=O)c1ccccc1)C2 (stereo unspecified),36.2%
12,Cc1nc2c(c(=O)[nH]1)CCN(C(=O)c1[nH]nc3c1CC(C)CC3)C2 (stereo unspecified),15.2%
13,NC(=O)NC(=O)CCN1CCCC1c1cccc2c1OCCO2 (stereo unspecified),27.7%
14,O=C(NCc1ccnc(OCC(F)(F)F)c1)NCC1CCCO1 (stereo unspecified),-20.3%
15,Cc1cccc(CN2CC[C@H]3C[C@@H](C)O[C@@H]3C2)n1,76.5%
16,CC(C)(C)CC(=O)N1CCC(c2nn(CCN)c3nccnc23)C1 (stereo unspecified),-3.31%
17,CN(Cc1cc[nH]n1)C(=O)c1ccc2c(c1)nc(N1CC[C@H](O)C1)n2C,22.6%
18,CCC(=O)N1CCC2(CC1)c1nc[nH]c1CCN2S(C)(=O)=O,1.81%
19,CCOc1cc(CNc2nnn(C)n2)ccc1OCc1ccc(Cl)cc1,63.1%
20,Cc1nccn1CCCNC(=O)C1CCCCN1Cc1ccncc1 (stereo unspecified),-2.07%
21,Cc1ncsc1CN1Cc2cn(C)nc2C(COCC2CC2)C1 (stereo unspecified),43.9%
22,Cc1cnn(CC2CCN(CC(O)Cn3cccn3)CC2)c1 (stereo unspecified),68.5%
23,CN1CC2(CCCN(CCOCc3ccccc3)C2)OC1=O (stereo unspecified),8.08%

row,Compound,INHIBITION
1,CNc1ncc(CN2CCC(c3nnsc3S(C)(=O)=O)CC2)cn1,21.9%
2,COc1cnc(CSc2nnc(C)s2)cc1OCC(=O)NC(C)(C)C,-3.11%
3,Cc1ccc(CN2C[C@@H]3[C@@H](C(=O)N4CCCC4)CCS(=O)(=O)[C@@H]3C2)cc1,-10.9%
4,Cc1cc(C(=O)NCc2cnn(C)c2C)nc(N2CCCCCC2)n1,-7.53%
5,Cc1ccc(C2CCCN2S(=O)(=O)N(C)Cc2cnccn2)o1 (stereo unspecified),37.9%
6,Cc1ccc(C(=O)N(C)Cc2csc(Br)c2)c(=O)[nH]1,21.8%
7,COc1ccc(N2CCN(C(=O)[C@@H]3C[C@@H](O)CN3)CC2(C)C)cc1,35.3%
8,CCOCC(=O)N1C[C@H]2CC[C@@H](C1)N(Cc1ccccn1)C2=O,28.7%
9,CN(C)S(=O)(=O)N1C[C@H]2CCC[C@@]2(COCc2ccccn2)C1,31.9%
10,CC1CCN(C(=O)CN2CC(c3nc(C4CC4)no3)C2)CC1,58.1%
11,CCc1noc(CS(=O)(=O)Cc2ccccc2C)n1,61.3%
12,CN(CCNC(=O)N1CCN(Cc2ccon2)CC1)C1CCCC1,-6.02%
13,Cc1ccccc1C(=O)NCC(=O)NCc1ccccn1,46.3%
14,Cc1csc([C@@H]2C[C@H]3CN(c4ncc(F)cn4)C[C@H]3O2)n1,22.6%
15,Cc1ccc(NC(=O)CNC(C)CN2CCOCC2)c(F)c1 (stereo unspecified),41.5%
16,CCc1cc(N[C@@H](CC(C)C)C(N)=O)n2nc(C)c(C)c2n1,47.7%
17,c1ccc(-c2nnc3n2CCN(Cc2ccc4c(c2)OCCO4)C3)cc1,33.7%
18,CC(C)C(=O)N1CCC(C)(c2cc(O)[nH]n2)CC1,-4.87%
19,Cc1ccc(OCC(=O)NS(=O)(=O)c2cccnc2)cc1C,1.48%
20,Cc1csc(C2(NCc3nnc(-c4ccco4)o3)CCCC2)n1,32.9%
21,CCN(C(=O)Cc1ccc(NCc2ncc[nH]2)cc1)c1ccccc1,22.2%
22,COc1ccc(C(=O)NCc2ccon2)cc1F,11.6%
23,CC(Cc1ccccc1F)C(=O)Nc1ccc(OCCC(N)=O)cc1 (stereo unspecified),-8.92%

row,Compound,INHIBITION
1,Cc1cccc(CN2CCC(c3nnsc3S(C)(=O)=O)CC2)n1,30.8%
2,Cc1cccc(CC2COCCN(Cc3nccn3C)C2)n1 (stereo unspecified),26.3%
3,CC(C)=CCN1C[C@@H]2CC[C@H]1CN(CCC(=O)NCc1ccco1)C2,29.7%
4,Clc1ccc(-c2nnc(CNCCn3cccn3)o2)c(Cl)c1,-38.2%
5,c1cncc(OCc2n[nH]c3c2CN(Cc2cccs2)C3)c1,51.2%
6,COCC1(C(=O)N[C@H]2CN(c3nnc(C)s3)C[C@@H]2C2CC2)CCC1,64.4%
7,COc1ccc(OCCN2CCC(N3CCNC3=O)CC2)cc1,87.25%
8,Cc1cnn(CC(=O)N2CCC3(CCC(=O)N(C4CCCC4)C3)CC2)c1,39.1%
9,Cc1cccc(COC[C@]23COC[C@H]2CN(c2ncccn2)C3)n1,38.1%
10,Clc1cccc(N2CCC(NCc3ncc[nH]3)C2)c1 (stereo unspecified),34.1%
11,Cc1cccc(C(C)(C)NC(=O)CCS(C)(=O)=O)c1,51%
12,CCCc1nnc(NCCCn2nc(C)c(Cl)c2C)o1,16.1%
13,Cc1noc(C)c1CN1CCN(Cc2cccnc2)c2ncccc2C1,22.9%
14,COc1ccccc1N1CCC(N2CCOCC(CO)C2)CC1 (stereo unspecified),39%
15,CN1CCn2c(-c3ccccc3)cnc2C12CCN(CC1CC1)CC2,29.8%
16,CC(C)C(=O)Nc1ncn(Cc2cccc(Br)c2)n1,53.3%
17,CN(C)c1ccc(C2CC(=O)Nc3c2cnn3Cc2ccco2)cc1 (stereo unspecified),1.45%
18,Cc1c[nH]nc1C1CCN(C(=O)Cn2cccn2)C1 (stereo unspecified),-9.32%
19,c1cn(-c2cncc(C3CCNCC3)n2)cn1,-64.7%
20,O=c1cc(CN(Cc2ccco2)C2CC2)nc2ccc(Br)cn12,9.65%
21,CCN(CC)S(=O)(=O)NCCc1cc(C)ccc1OC,-12.9%
22,O=C(Cc1ccc(O)c(Cl)c1)N1CCCCC1CCn1cccn1 (stereo unspecified),60.1%
23,COCC(=O)N1CCC(Cc2nccnc2-c2c(C)n[nH]c2C)C1 (stereo unspecified),17.4%

row,Compound,INHIBITION
1,O=C(CSCc1ccccn1)N(Cc1ccsc1)C1CC1,36.2%
2,CCc1nc(CN2CCCN(c3nccs3)CC2)no1,22.5%
3,CN1CCOC(CNCc2ccc(OCc3ccccn3)cc2)C1 (stereo unspecified),-38.7%
4,CCN1CCN(c2ccccc2NC(=O)NCc2ccon2)CC1,50.4%
5,Cc1cc(CNC(=O)NC(C)c2ccc(N3CCOCC3)cc2)no1 (stereo unspecified),35.1%
6,Cc1cc(NC(=O)CN2CCn3c(nnc3C3CC3)C2)on1,25.3%
7,CCC(CO)N(Cc1cccnc1)C(=O)c1ccoc1C (stereo unspecified),3.13%
8,Cc1csc(N2CCCN(C3Cc4ccccc4C3)CC2)n1,73.9%
9,CCN(Cc1ccoc1)C(=O)C1CN(C(=O)OC(C)(C)C)C1,-26.7%
10,CC(=O)Nc1ccc(C(=O)N(C)Cc2ccc(F)cc2F)s1,56%
11,CCc1ccc(S(=O)(=O)N2CCCC(c3ncc[nH]3)C2)s1 (stereo unspecified),81.2%
12,Cc1ccc(NC2CCN(C(=O)c3cccc4c3ccn4C)CC2)nn1,31.2%
13,Cn1nc(Br)c2c(NCCSCCCO)ncnc21,23.1%
14,Cc1cc2n(n1)CC(CNCCc1cnn(C)c1)CN2 (stereo unspecified),54.3%
15,COc1ccccc1COCC(O)CN1CCC(c2ccn[nH]2)CC1 (stereo unspecified),46.2%
16,COc1ccc(OC2CCN(C(=O)[C@@H](N)Cc3c[nH]cn3)CC2)cc1,23.3%
17,O=C(c1ccco1)N(CC(F)(F)F)C1CCOCC1,61.3%
18,Cc1cn[nH]c1C1COCCN1Cc1ccsc1 (stereo unspecified),25.15%
19,O=C(c1cccnc1)N1Cc2ccccc2OCC1Cn1ccnc1 (stereo unspecified),24.8%
